Screening results from PubChem BioAssay.
Only some compounds are listed: those with a hit (about 2.2% of all), similar ones and a draw of the others.
TMEM16A act = activates or potentiates the mouse TMEM16A chloride channel; HEK293 TMEM16A/YFP-H148Q/I152L, iodide quench fluorescence; active compounds read low; B-score at 10 µM; actives 0.3% (n = 340,000); AID 623877;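 active = fluorescence-ratio B-score plate-corrected deviation score at least 3 library SD below zero, with starting fluorescence score within 5 deviations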;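 note: channel opened by trigger with iodide after compound preincubation; score built on the fluorescence ratio of max minus min over baseline; more negative score means more quench and so TMEM16A activation or potentiation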
TLR4 MyD88 comp = inhibitors of human TLR4-MyD88 binding | O00206+Q99836 | HeLa CL3-4 TLR4/MyD88 BLA complementation, FRET ratio | inhibition, % at 8.4 µM | actives 0.18% (n = 200,000) | AID 861; in the data active = inhibition above about 25%
GRK2 inh = inhibitors of human GRK2 displacing RNA aptamer | bead flow cytometry, FAM-aptamer displacement from GRK2 | inhibition of aptamer binding, % at 10 µM | actives 0.59% (n = 330,000);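 active = inhibition of aptamer binding above 40%, roughly 3 SD of noise, on plates passing a quality check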;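 note: median bead fluorescence of bound FAM aptamer so fluorescent compounds give negative values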
TLR9-MyD88 block = inhibitors of human TLR9-MyD88 binding; Q9NR96+Q99836; CHO BLA complementation TLR9-MyD88, CCF4 FRET ratio; inhibition, % at 4.98 µM; actives 0.21% (n = 340,000); AID 504734;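 active = inhibition above the mean over all tested compounds plus 3 SD, cut at about 21% in these data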
Target sequence (Q99836 whole entry, looked up): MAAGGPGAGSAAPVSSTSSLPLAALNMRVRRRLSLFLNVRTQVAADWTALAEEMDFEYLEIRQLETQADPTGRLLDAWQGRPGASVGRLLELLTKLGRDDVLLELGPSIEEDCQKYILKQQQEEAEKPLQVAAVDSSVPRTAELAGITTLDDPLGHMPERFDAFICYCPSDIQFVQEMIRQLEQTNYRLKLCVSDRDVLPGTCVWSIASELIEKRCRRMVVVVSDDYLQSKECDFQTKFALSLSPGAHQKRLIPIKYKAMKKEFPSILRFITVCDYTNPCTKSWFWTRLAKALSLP
Target sequence (Q9NR96 whole entry, looked up): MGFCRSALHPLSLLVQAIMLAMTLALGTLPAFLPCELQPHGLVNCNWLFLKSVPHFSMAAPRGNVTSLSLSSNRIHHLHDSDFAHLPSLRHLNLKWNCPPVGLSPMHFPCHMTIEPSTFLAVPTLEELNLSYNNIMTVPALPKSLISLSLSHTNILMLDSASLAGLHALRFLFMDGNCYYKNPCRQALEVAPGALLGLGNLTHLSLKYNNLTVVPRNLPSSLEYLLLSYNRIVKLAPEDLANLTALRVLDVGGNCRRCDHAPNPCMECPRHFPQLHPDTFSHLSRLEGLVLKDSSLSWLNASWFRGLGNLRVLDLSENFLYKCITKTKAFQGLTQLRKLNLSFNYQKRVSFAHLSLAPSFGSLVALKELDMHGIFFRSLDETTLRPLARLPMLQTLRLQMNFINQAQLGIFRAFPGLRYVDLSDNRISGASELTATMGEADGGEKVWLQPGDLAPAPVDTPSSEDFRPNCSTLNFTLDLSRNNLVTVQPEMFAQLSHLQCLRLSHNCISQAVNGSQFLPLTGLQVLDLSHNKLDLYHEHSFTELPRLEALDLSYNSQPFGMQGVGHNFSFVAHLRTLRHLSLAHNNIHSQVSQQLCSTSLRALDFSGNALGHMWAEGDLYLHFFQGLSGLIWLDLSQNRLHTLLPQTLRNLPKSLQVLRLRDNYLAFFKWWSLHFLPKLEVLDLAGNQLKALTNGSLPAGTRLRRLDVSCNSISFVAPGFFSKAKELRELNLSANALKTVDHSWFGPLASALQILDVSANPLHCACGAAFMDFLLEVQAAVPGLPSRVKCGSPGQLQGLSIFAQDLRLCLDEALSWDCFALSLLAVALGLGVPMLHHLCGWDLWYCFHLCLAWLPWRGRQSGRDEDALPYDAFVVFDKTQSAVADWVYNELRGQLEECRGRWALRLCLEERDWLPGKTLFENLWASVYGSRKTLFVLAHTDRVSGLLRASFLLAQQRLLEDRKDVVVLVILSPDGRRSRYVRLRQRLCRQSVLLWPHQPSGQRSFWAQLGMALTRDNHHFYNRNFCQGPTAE
ANO1 block = mouse TMEM16A channel inhibition, primary screen; normalized B-score (activity score, 25-100; higher = stronger inhibition) at 10 µM; AID 588511; Q8BHY3; actives 1.2% (n = 310,000); HEK293 TMEM16A/YFP iodide influx fluorescence, ionomycin;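 active = ratio plate-corrected score three or more library SD toward inhibition, starting fluorescence score within five deviations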;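 note: score derived from kinetic fluorescence span divided by baseline fluorescence per well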
NOD2 RIPK2 PPI = blocks binding of human NOD2 to RIPK2; inhibition, % at 4.98 µM; AID 624267; actives 0.38% (n = 360,000); O43353; CHO BLA complementation NOD2-RIPK2, CCF4 ratio; in the data active = inhibition above about 21%
TMEM16A reconf = reconfirmed blocker of mouse TMEM16A calcium-activated chloride channel; actives 39% (n = 2,300); shares compounds with ANO1 block; HEK293 TMEM16A/YFP-H148Q, iodide quench fluorescence; ionomycin added to raise cell calcium; inhibition, % at 10 µM;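 active = mean duplicate percent inhibition, scaled so buffer wells are 0 and the reference blocker 100, over three buffer SD above buffer mean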
HEK293 Ca mobil = alters calcium mobilization in TMEM16A HEK293 cells, counter-screen; actives 2% (n = 2,300); shares compounds with ANO1 block; TMEM16A/YFP HEK293, Fluo4 calcium mobilization; calcium response (% of ionomycin), % at 10 µM;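 active = duplicate-averaged calcium signal over 20% of the ionomycin maximum, relative to buffer baseline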;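 note: each well's signal is peak minus trough fluorescence divided by its pre-addition baseline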
YFP-HEK293 quench = parental YFP-HEK293 iodide quench counter-screen activity. shares compounds with ANO1 block. ionomycin. YFP ratio F(max-min)/F0 at 10 µM. 2,300 tested, under 10 active. AID 652233;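 active = yellow fluorescent protein signal ratio exceeding the buffer control mean by over 5 SD of those controls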;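 note: ratio is mean of duplicate wells from kinetic YFP trace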
ClC-1 inh = rat ClC-1 inhibition, TMEM16A specificity screen; shares compounds with ANO1 block; CHO ClC-1-YFP, iodide influx fluorescence quench; iodide control reads 0, buffer control 100; ratio percent, % at 10 µM; 2,300 tested, under 10 active; AID 652236;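 active = duplicate-mean ratio percent above the mean of iodide-only control wells, which defines zero, plus 5 of their SD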;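 note: higher percent means stronger block of ClC-1 iodide influx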
Large screens that a line does not name were inactive (follow-up assays come after a bar, where shown).

Cc1cccc(C)c1OCc1cc(C(=O)N2CCC(c3ccncc3)CC2)no1	ANO1 block 25 (no result: TLR4 MyD88 comp) | TMEM16A reconf 21.0% | HEK293 Ca mobil inactive | YFP-HEK293 quench inactive | ClC-1 inh inactive
CC1(C)C2CCC(CN)C1C2 (centres undefined)	none (no result: TMEM16A act, TLR4 MyD88 comp, GRK2 inh, ANO1 block)
O=C(Nc1ccc2oc(-c3ccncc3)nc2c1)c1ccc2c(c1)OCCO2	none (no result: TLR4 MyD88 comp)
Cc1ccc2c(c1)-n1c(nc3cc(Cl)ccc3c1=O)C(CC(C)C)NC2=O (centres undefined)	none (no result: TMEM16A act, TLR4 MyD88 comp, TLR9-MyD88 block, ANO1 block, NOD2 RIPK2 PPI)
O=C(NCc1ccco1)c1ccccc1NS(=O)(=O)c1ccc(Br)s1	ANO1 block 100 | TMEM16A reconf inactive | HEK293 Ca mobil inactive | YFP-HEK293 quench inactive | ClC-1 inh inactive
CC1=NN(C(=O)Cc2ccc([N+](=O)[O-])cc2)C(O)(c2ccccc2)C1 (centres undefined)	none
Cc1ccc(S(=O)(=O)N(C)C)cc1NC(=O)c1cc(=O)c2ccccc2o1	none (no result: TLR4 MyD88 comp)
Cc1cccc(S(=O)(=O)C(C#N)c2nc3ccccc3nc2N2CCOCC2)c1 (centres undefined)	ANO1 block 100 | TMEM16A reconf inactive | HEK293 Ca mobil inactive | YFP-HEK293 quench inactive | ClC-1 inh inactive
CCCCCc1nnc(NC(=O)c2cccc(S(=O)(=O)N3CCOCC3)c2)s1	none (no result: TLR4 MyD88 comp, ANO1 block)
O=C1c2ccccc2C(=O)N1c1ccc(Cl)cc1	none (no result: TMEM16A act, TLR9-MyD88 block, NOD2 RIPK2 PPI)
Cc1ccccc1C1C(C#N)=C2NC(=O)c3c(sc4c3CCCCC4)N2C2=C1C(=O)CC(C)(C)C2 (centres undefined)	none (no result: TMEM16A act, TLR9-MyD88 block, NOD2 RIPK2 PPI)
CC(=O)OCC(=O)C12OC(C)(C)OC1CC1C3CC=C4CC(O)CCC4(C)C3CCC12C (centres undefined)	none (no result: TLR4 MyD88 comp, GRK2 inh, ANO1 block)
COc1ccc(OC)c(NC(=O)COc2cc(O)c3c(c2)OC(C)(C)CC3=O)c1	none (no result: TMEM16A act, TLR4 MyD88 comp, GRK2 inh, TLR9-MyD88 block, ANO1 block)
Cc1ccc(C(O)c2ncc(-c3ccccc3F)[nH]2)c(C)c1 (centres undefined)	none (no result: TMEM16A act, TLR4 MyD88 comp, GRK2 inh, TLR9-MyD88 block, ANO1 block)
CC(C)NC(=O)C1C(c2ccc(C(F)(F)F)cc2)=Nc2ccccc2N1C(=O)c1cccc(C(F)(F)F)c1 (centres undefined)	none (no result: TMEM16A act, TLR4 MyD88 comp, GRK2 inh, TLR9-MyD88 block, ANO1 block)
Cc1cccc(-n2cnc3cc(C(=O)N4CCCCC4)ccc32)c1	ANO1 block 25 | TMEM16A reconf inactive | HEK293 Ca mobil inactive | YFP-HEK293 quench inactive | ClC-1 inh inactive
CC(=O)c1cn(CC(=O)Nc2ccc(C)cc2C)c2ccccc12	ANO1 block 25 | TMEM16A reconf 19.5% | HEK293 Ca mobil inactive | YFP-HEK293 quench inactive | ClC-1 inh inactive
CC1=C(c2ccc(C)cc2)S(=O)(=O)N(CC(=O)O)C1=O	ANO1 block 25 | TMEM16A reconf inactive | HEK293 Ca mobil inactive | YFP-HEK293 quench inactive | ClC-1 inh inactive
CNS(=O)(=O)c1cc(S(=O)(=O)NC)c2cccc3c2c1NC3=O	none (no result: TLR4 MyD88 comp)
CN(C)S(=O)(=O)c1cccc(COC(=O)c2ccc3c(c2)OCO3)c1	none
CCCn1c(O)c(CN2CCCCC2)c(C)c(C#N)c1=O	none (no result: TMEM16A act) | TMEM16A reconf 19.5% | HEK293 Ca mobil inactive | YFP-HEK293 quench inactive | ClC-1 inh inactive
CCn1c(=O)c([N+](=O)[O-])c(N2CCSCC2)c2ccccc21	ANO1 block 25 (no result: TLR4 MyD88 comp) | TMEM16A reconf inactive | HEK293 Ca mobil inactive | YFP-HEK293 quench inactive | ClC-1 inh inactive
Cc1nc2cc(NCc3ccccc3O)ccc2n1Cc1ccccc1	none
Cc1ccc(OCC(=O)NCCNC(=O)c2ccccn2)cc1	none (no result: TLR4 MyD88 comp)
CCC(C)NS(=O)(=O)c1ccc(S(=O)(=O)N2CCCC3(CCCCC3)C2)cc1 (centres undefined)	ANO1 block 100 | TMEM16A reconf 52.0% | HEK293 Ca mobil inactive | YFP-HEK293 quench inactive | ClC-1 inh inactive
O=C(CCc1nc2ccccc2[nH]1)Nc1ccc(F)cc1	ANO1 block 25 | TMEM16A reconf inactive | HEK293 Ca mobil inactive | YFP-HEK293 quench inactive | ClC-1 inh inactive
COc1ccc(S(=O)(=O)Nc2ccccc2C(F)(F)F)cc1	ANO1 block 100 | TMEM16A reconf inactive | HEK293 Ca mobil inactive | YFP-HEK293 quench inactive | ClC-1 inh inactive
COc1cc2ccc(=O)oc2cc1OCC(O)C(C)(C)O (centres undefined)	none (no result: TLR4 MyD88 comp)
C[C@H]1CN([C@@H](C)CO)C(=O)c2cc(Br)cnc2O[C@H]1CN(C)C(=O)C1CC1	none (no result: TMEM16A act, TLR4 MyD88 comp, GRK2 inh, ANO1 block)
Cc1cc(Cl)ccc1OCCCC(=O)NN	none
O=C(Nc1ccc(S(=O)(=O)N2CCCC2)cc1)c1ccc(CN2CCOCC2)cc1	ANO1 block 100 | TMEM16A reconf 46% | HEK293 Ca mobil inactive | YFP-HEK293 quench inactive | ClC-1 inh inactive
O=C(Nc1ccc2c(c1)OCO2)C1CCN(Cc2cnn(-c3ccccc3)c2-n2cccc2)CC1	ANO1 block 100 | TMEM16A reconf inactive | HEK293 Ca mobil inactive | YFP-HEK293 quench inactive | ClC-1 inh inactive
CCOC(=O)c1c(NC(=O)CSc2nnc(N)s2)sc(C)c1-c1ccc(C)cc1	ANO1 block 25 | TMEM16A reconf inactive | HEK293 Ca mobil inactive | YFP-HEK293 quench inactive | ClC-1 inh inactive
Cc1ccc(C(c2nnnn2C2CCCCC2)N(C)C2CCCCC2)cc1 (centres undefined)	ANO1 block 25 | TMEM16A reconf inactive | HEK293 Ca mobil inactive | YFP-HEK293 quench inactive | ClC-1 inh inactive
Cc1ccc(S(=O)(=O)NC(=O)C2(C)CCN2C(=O)Cc2ccc(Cl)cc2Cl)nc1 (centres undefined)	none (no result: TMEM16A act, TLR4 MyD88 comp, GRK2 inh, TLR9-MyD88 block, ANO1 block)
CCN(CC)c1c(C)nc2ccc(C(=O)N3CCN(C(=O)c4ccco4)CC3)cn12	none (no result: TMEM16A act, TLR4 MyD88 comp, GRK2 inh, TLR9-MyD88 block, ANO1 block)
Cc1cc(C(=O)COc2cccc(-n3cnnn3)c2)c(C)n1-c1ccccc1	ANO1 block 100 | TMEM16A reconf inactive | HEK293 Ca mobil inactive | YFP-HEK293 quench inactive | ClC-1 inh inactive
CC(C)CN1C(=O)NC2(CCCc3ccccc32)C1=O (centres undefined)	none (no result: TLR4 MyD88 comp)
O=S(=O)(c1ccc(NC(=S)Nc2ccccc2)cc1)N1CCOCC1	none
Cc1cc(C)c2nc(SC(C)C#N)cc(C)c2c1 (centres undefined)	ANO1 block 100 | TMEM16A reconf inactive | HEK293 Ca mobil inactive | YFP-HEK293 quench inactive | ClC-1 inh inactive
Cc1ccc(C(C)(C)C)cc1S(=O)(=O)Nc1nc2ccccc2nc1Cl	ANO1 block 100 (no result: TLR4 MyD88 comp) | TMEM16A reconf 39.5% | HEK293 Ca mobil inactive | YFP-HEK293 quench inactive | ClC-1 inh inactive
